# Hits are enriched below; roughly 2% of the tested compounds scored in any of these assays.
# Beta apoptosis: beta cell apoptosis inhibition; protection from apoptosis, % (test concentration not listed); 0.8% of 300,000 active; INS-1E cytokine-induced death, ATP luminescence, 48 h; percent of positive-control rescue, neutral wells zero;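 active means Every replicate reaches about 75%, or at least half do and their mean reaches it too, limit read from the data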;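 further: 0% = cytokine-treated negative control wells and 100% = positive control rescue; higher means more ATP so stronger rescue from cytokine killing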
# Calb FLC: C. albicans growth modulation with fluconazole; C. albicans CaCi-2 (fluconazole-resistant clinical isolate) + fluconazole, Alamar Blue growth, 48 h; growth inhibition, % (concentration not given with the values); 0.57% of 300,000 active; AID 1979;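 active means growth inhibition above about 58% in most replicates, limit read from the data, passing the limit was not always enough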;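 further: all wells also contain fluconazole at 8 µg/ml as a sub-toxic cotreatment; 0% = median of DMSO wells and 100% = median of geldanamycin control wells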
# 697 NFkB inh: inhibitors of the PMA/ionomycin-induced NF-kB reporter in 697 B cells. 697 B-cell NF-kB luciferase reporter, 16 h. inhibition, % at 4 µM. 0.33% of 330,000 active; in the data active means inhibition above about 35%
# Shn3 3UTR inh: reduces Shn3 3'UTR luciferase signal in osteoblasts; Clone20 osteoblast Shn3 3'UTR firefly luciferase, 24 h; inhibition, % at 12.5 µM; 0.52% of 360,000 active; AID 588674;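 active means mean inhibition of at least 75% with every replicate also reaching 75%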;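 further: 0% = median of neutral control wells and 100% = pilot-screen positive control compound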
# Jurkat NFkB inh: lowers PMA/ionomycin-induced NF-kB signal in Jurkat cells. 0.53% of 330,000 active. AID 435003. PMA/ionomycin-induced NF-kB luciferase reporter, luminescence. inhibition, % at 4 µM; in the data active means inhibition above about 50%
# An asterisk follows results filed as active; ? = inconclusive; / = no result given.
SMILES,Beta apoptosis,Calb FLC,697 NFkB inh,Shn3 3UTR inh,Jurkat NFkB inh
Cc1ccc(-c2[nH]c3cc(C(N)=O)ccc3c(=O)c2O)cc1,-4,-3,-15,-20,3
CNc1nc(N)c([N+](=O)[O-])c(Nc2cccc(F)c2)n1,94*,15,-14,-3,-3
CC(C)COCc1ccc(O)c2ncccc12,89*,98*,3,72,8
COc1ccc(N(C(=O)CCl)C(C(=O)NCCc2ccccc2)c2cccs2)cc1Cl (configuration not stated),98*,-34,/,?,/
COC(=O)C1=COC(OC2OC(CO)C(O)C(O)C2O)C2C(C)CC(=O)C12 (configuration not stated),/,/,/,-1,/
Cc1ccc(N=Nc2ccc(O)c3ncccc23)cc1C,-6,9,-93,54,25
Cc1ccc(C(=O)NC(=S)/C=C2\N(C)c3ccccc3C2(C)C)cc1,94*,39,-4,75,41
Cc1cccc(N2CCN(C(=O)c3cn(C)c(=O)c4c3c3ccccc3n4C)CC2)c1C,-16,57*,3,15,10
Cc1oc2c(c(=O)c1C)C(=O)CC(c1ccccc1)C2 (configuration not stated),/,-2,13,5,15
COc1ccc(S(=O)(=O)Nc2ccc(O)c3ccccc23)cc1,124*,-20,29,16,24
CC/C(=N/Nc1cccc(C)c1)c1cnnc(SC)n1,11,1,5,9,-11
COc1ccc(/C=C(/NC(=O)c2ccccc2OC)C(=O)Nc2ccc(C(=O)O)cc2)cc1,1,-1,-5,8,18
COc1ccccc1N1CCN(S(=O)(=O)CCNC(=O)CCc2ccccc2)CC1,/,/,/,-5,/
CCOc1cc(Br)cc(/C=N/NC(=O)c2cccnc2)c1O,33,-1,-25,92*,15
O=C(Cc1ccc(O)cc1)N/N=C/c1cccnc1,6,102*,12,-42,-7
COc1cc2cnc(-c3ccccc3F)cc2cc1OC,-2,/,-5,-15,0
OC(CN1C2=NCCCN2c2ccccc21)c1ccc2c(c1)OCO2 (configuration not stated),-2,-3,4,-5,-5
CCOC(=O)C1CCN(C(=O)c2ccc3c(=O)n4nc(Nc5cc(C)ccc5C)sc4nc3c2)CC1,16,88*,-26,0,-17
CN1CCN(S(=O)(=O)c2ccc(CNC(=O)c3ccccc3)s2)CC1,-6,4,14,-1,7
CCC(/C=C1\Sc2ccc(OC)cc2N1CC)=C\c1sc2ccc(OC)cc2[n+]1CCCS(=O)(=O)[O-],103*,4,18,75,-6
O=C(NCC1CCCO1)c1cccc(S(=O)(=O)N2CCCCC2)c1 (configuration not stated),/,/,-16,12,-12
COc1ccc(-c2csc(NC(=O)CCNC(=O)c3ccco3)n2)cc1,/,/,/,14,/
CC1(C)CC(=O)C2=C(C1)OC(N)=C(C#N)C21C(=O)N(CN2CCOCC2)c2ccccc21 (configuration not stated),-2,-5,-10,5,2
CCCOC(c1ccccc1)(c1ccc(C(F)(F)F)cc1)C(Oc1nc(C)cc(C)n1)C(=O)O (configuration not stated),6,79*,-8,26,5
Fc1cccc(Cl)c1-c1nnc2ccc3ccccc3n12,101*,-30,-80,16,-12
SMILES,Beta apoptosis,Calb FLC,697 NFkB inh,Shn3 3UTR inh,Jurkat NFkB inh
O=C(NCc1cccnc1)c1ccc(COc2ccccc2Cl)cc1,103*,34,-21,26,0
CCN1CCN(C2=C(NS(=O)(=O)c3ccc(NC(C)=O)cc3)C(=O)c3ccccc3C2=O)CC1,54,-3,-8,-26,24
O=C(c1ccccc1Br)N(Cc1ccccc1)c1ccccc1,7,1,-19,18,-8
Cc1ccc(C2=NN(S(C)(=O)=O)C(c3cccs3)C2)cc1 (configuration not stated),-3,-1,-87,-80,-48
Cc1ccc([N+](=O)[O-])cc1N=C(c1ccc([N+](=O)[O-])cc1)N1CCOCC1,0,-4,13,-22,0
C/C(=N\NC(=O)c1cc(Br)ccc1O)c1ccccn1,105*,32,-135,51,-28
N=c1n(CCO)c2ccccc2n1Cc1ccc(Cl)cc1,3,-6,-3,28,1
CCOC(=O)c1ccc2[nH]c3c(c2c1)CCCC3C(=O)OCC (configuration not stated),-7,-2,25,10,1
CCN1C(=O)[C@H]2[C@@H](c3ccc(C)cc3)N[C@]3(CCCN(Cc4ccco4)C3=O)[C@H]2C1=O,/,/,/,-8,/
Cc1ccc(S(=O)(=O)N(C)c2ccc(OCC(=O)Nc3nnc(C4CC4)s3)cc2)cc1,/,63*,/,12,/
O=C(NCc1ccccc1Cl)C1CCCN1C(=O)Nc1ccccc1 (configuration not stated),-5,10,7,3,2
CCCCCCC(=O)N1C/C=C\C(c2ccc(OC)cc2)N(Cc2ccc(F)cc2)C(=O)[C@H]1Cc1ccccc1 (some centres not stated),100*,5,-13,/,10
O=C(c1ccco1)n1c(=S)nc2ccccn21,-5,3,-81,-152,-57
COCCNC(=O)C1CCCN(C(=O)COCc2ccccc2)CC1 (configuration not stated),/,/,/,0,/
COc1ccc(/C=N/Nc2cc(C)nc(-n3nc(C)cc3C)n2)c(OC)c1,82*,16,-6,80,13
c1ccc(-c2nnc(SCc3ccncc3)o2)cc1,/,/,/,-39,/
CN(C)Cc1ccccc1-c1cccc2nccn12,/,/,/,-1,/
Cc1cc(/C=C(\C#N)C(=O)NCc2ccccc2)c(C)[nH]1,/,/,/,-15,/
NC1=NC[C@@H](CC2CCCCC2)N1CCc1cc(C(F)(F)F)cc(C(F)(F)F)c1,109*,/,-16,97*,8
Cc1ccc(C(=O)Nc2nc(-c3ccccn3)cs2)s1,95*,/,-83,48,0
Nc1ccc2cc3[nH]c4cc(N)ccc4c3nc2c1,/,/,/,90*,/
C/C(=N\NC(=S)Nc1c(C)cccc1C)c1cc2ccccc2o1,10,7,-39,7,5
CN1/C(=C\C=N\NC(=O)c2ccc(O)cc2)C(C)(C)c2ccccc21,113*,1,-6,88*,39
COc1ccc2nc3cc(Cl)ccc3c(Nc3cc(C(C)C)c(O)cc3C)c2c1,114*,19,-27,17,-17
O=C1C(=C(c2ccccc2)N2CCOCC2)Cc2ccccc21,/,/,/,98*,/

# Screening results (PubChem)
